Screening data (PubChem BioAssay)
BaF3 tox – parental Ba/F3 cell viability inhibition, counter-screen for JAK2V617F inhibitor project, murine pro-B, CellTiter-Glo luminescence; CellTiter-Glo ATP luminescence; inhibition, % at 5.6 µM; hit rate 1.1% among 220,000;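 active = inhibition above a per-campaign cutoff, the mean inhibition of all tested compounds plus 3 SD, cut at about 27% in these data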
IEC-6 tox – cytotoxicity in IEC-6 intestinal epithelial cells, primary screen, cytotoxicity control for KLF5 inhibitor project, cell-based, luminescence; IEC-6 cytotoxicity, luminescence viability; inhibition, % at 5 µM; hit rate 0.78% among 290,000; in the data active = inhibition above about 22%
KLF5 inhibitor – KLF5 expression inhibitors, primary screen, DLD-1 cells, luminescence. DLD-1 KLF5 promoter-luciferase reporter. inhibition, % at 5 µM. hit rate 0.23% among 290,000. AID 1700, 2009;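 active = inhibition above a per-plate limit of that plate's mean compound inhibition plus 3 SD, cut at about 60% in these data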;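 note: higher means less KLF5 promoter-driven luciferase light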
Ba/F3 V617F tox – reduced viability of JAK2V617F-dependent Ba/F3 cells, primary screen, JAK2V617F inhibitor project, cell-based, Ba/F3 EpoR-JAK2V617F, luminescence; hit rate 1.1% among 220,000; AID 1446, 2008; ATP luminescence; inhibition, % at 5.6 µM;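 active = inhibition above the campaign mean plus 3 SD over all tested compounds, cut at about 24% in these data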;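 note: cytokine-independent growth of Ba/F3 cells driven by EpoR plus mutant JAK2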
APP 5UTR inh – inhibitors of APP translation via 5'UTR reporter, primary screen, APP 5'UTR luciferase, SH-SY5Y cells | inhibition, % at 2 µM | hit rate 0.82% among 190,000 | SH-SY5Y APP 5'UTR-luciferase reporter, luminescence;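 active = inhibition above a set limit, derived from the sample mean plus 3 SD, cut at about 45% in these data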
aSyn UTR inh – MLPCN primary screen, SNCA 5' untranslated region; alpha-synuclein 5'UTR reporter, inhibitor activity; inhibition, % (tested at 7.5 µM); hit rate 0.82% among 300,000; AID 1813, 2009; in the data active = inhibition above about 60%;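 note: H4 neuroglioblastoma cells stably carrying SNCA 5'UTR luciferase fusion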
Hits are given with their value; . = inactive; / = no result given. The list is not random: actives were taken first. Their share in the collection is about 2.2%.

SMILES | BaF3 tox | IEC-6 tox | KLF5 inhibitor | Ba/F3 V617F tox | APP 5UTR inh | aSyn UTR inh
CS(=O)c1ccccc1COC(=O)Nc1ccccc1 (configuration not stated) | . | . | . | . | . | .
Cn1c(=O)c2c(ncn2CC(=O)N2CCc3ccccc3C2)n(C)c1=O | . | . | . | . | 54 | .
CC(=O)N1CCN(Cc2nc(-c3cccc(Cl)c3)no2)CC1 | . | . | . | . | . | .
Cc1c([N+](=O)[O-])cc(C(=O)NCc2ccc(F)cc2)cc1[N+](=O)[O-] | . | . | . | . | . | .
Cc1nccn1CCC(=O)Nc1ccc(Cl)cc1 | . | . | . | . | . | .
CC(=C\c1ccccc1)/C=C1/SC(=S)N(CCCC(=O)O)C1=O | / | . | . | / | / | 66.6
CCOc1ccc(CN=C(N)N=C(N)N)cc1Cl | 27 | . | . | . | . | .
CCNC(=O)Nc1ccc(OC)cc1OC | . | . | . | . | 50 | .
COc1cccc(C(=O)Oc2ccc(/C=N/Nc3ccc(C(=O)O)cc3)cc2OC)c1 | / | . | . | / | / | .
CC(C)(C)Nc1nc(Oc2ccc(=O)[nH]n2)nc(N2CCOCC2)n1 | . | . | . | . | . | .
Cc1ccc(NC(=O)C2CCN(S(=O)(=O)c3c(C)n[nH]c3C)CC2)c(C)c1 | / | . | . | / | / | .
COc1cc(/C=C/c2noc(-c3ccccc3O)n2)cc(OC)c1OC | . | . | . | . | . | .
O=C(N/N=C/c1c(O)ccc2ccccc12)c1[nH]ncc1Br | 35.5 | . | . | 30.9 | 71.9 | 106.0
Cc1[nH]c2ccccc2c1/C=N/n1cnnc1 | . | . | . | . | . | .
Cc1ccc2nc(Cl)c(-c3ccccc3)cc2c1 | / | / | / | / | / | 74
CC(CCc1ccc(O)cc1)NCc1ccc(Br)cc1 (configuration not stated) | / | . | . | / | / | .
COc1ccc(C(=O)CN2C(=O)c3ccccc3C2=O)cc1 | . | . | . | . | / | .
COc1cccc2nc3cc(C)c(C)cc3nc12 | 29.0 | . | . | 29.2 | / | .
Cc1ccc2c(c1)S/C(=C/c1ccc[n+](C)c1)N2CCO | 71 | . | . | 88 | . | .
Cc1ccc(-n2nc3c(=O)n(CCCC(=O)NCc4cccc(Cl)c4)nc(C)c3c2C)cc1 | / | . | . | / | / | .
Cc1ccc(C(=O)N2CCN(CCNC(=O)C(=O)NCc3ccc(Cl)cc3)CC2)cc1 | / | . | . | / | / | .
O=C(/C=C/Nc1ccc(S(=O)(=O)Nc2cnc3ccccc3n2)cc1)c1ccccc1 | 52 | . | . | . | / | .
CC1(C)Cc2c(c(N3CCOCC3)nc3sc4c(NCc5ccccc5)nnnc4c23)CS1 | . | . | . | . | . | 68
O=C(N/N=C(\c1ccccc1)c1ccccn1)c1cccc([N+](=O)[O-])c1 | 91.2 | 89.0 | 67.4 | 99.0 | 85.2 | 99.0
CCCCCCN1CC(O)=C(c2ccccc2)C1=N | . | . | . | . | . | .
SMILES | BaF3 tox | IEC-6 tox | KLF5 inhibitor | Ba/F3 V617F tox | APP 5UTR inh | aSyn UTR inh
Cc1ccc(NC(=O)c2cncc(Br)c2)cc1S(=O)(=O)N(C)C | . | . | . | . | . | .
c1ccc(N2CCN(c3nnnn3-c3ccccc3)CC2)cc1 | . | . | . | . | 48 | .
COc1cc(O)c2c(=O)cc(-c3ccccc3)oc2c1 | . | . | . | . | . | .
Cc1cccc(N2C(=O)c3cccc4c(N5CCCCC5)c([N+](=O)[O-])cc(c34)C2=O)c1C | . | . | . | . | . | 62
CCOc1ccccc1-c1nnc(SCC(=O)NC2CC2)n1CC | / | . | . | / | / | .
O=C(N/N=C\c1c(O)ccc2ccccc12)c1ccc(O)cc1 | / | . | . | / | / | 75
CSCCC(NC(=O)COc1ccccc1)C(=O)N1CCN(C(C)=O)CC1 (configuration not stated) | / | . | . | / | / | .
c1ccc2c(NCCCN3CCOCC3)c3ccccc3nc2c1 | . | . | . | . | 63 | /
Cc1noc(C)c1S(=O)(=O)N1CCC(C(=O)NCCN2CCC(C)CC2)CC1 | . | . | . | . | 61 | .
